# Source: PubChem
# S1P2 agonist – activates the human S1P2 receptor. S1P2-expressing cell line, agonist reporter read-out. activation, % at 4.5 µM. 0.46% of 97,000 active; in the data active means activation above about 16%;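 further: 0% = vehicle low control and 100% = maximal reference agonist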
# Target sequence (O95136 whole entry, looked up): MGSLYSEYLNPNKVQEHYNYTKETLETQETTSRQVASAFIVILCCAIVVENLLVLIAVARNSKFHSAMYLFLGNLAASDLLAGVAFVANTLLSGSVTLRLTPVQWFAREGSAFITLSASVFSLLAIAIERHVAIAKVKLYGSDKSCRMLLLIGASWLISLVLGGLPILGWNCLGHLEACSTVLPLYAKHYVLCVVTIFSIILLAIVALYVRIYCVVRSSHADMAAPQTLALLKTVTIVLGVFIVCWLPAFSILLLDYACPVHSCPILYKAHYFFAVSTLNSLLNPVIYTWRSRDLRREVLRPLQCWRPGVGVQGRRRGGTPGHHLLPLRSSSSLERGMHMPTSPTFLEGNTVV
# GALR2 agonist – activates the human galanin receptor 2; O43603; GALR2-expressing cells, agonist activation read-out; activation, % (test concentration not listed); 0.48% of 140,000 active; AID 803; in the data active means activation above about 5%, passing the limit was not always enough;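 further: 0% = vehicle buffer wells and 100% = reference agonist at full effect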
# S1P2 blocker – antagonists of human S1P2 receptor; inhibition, % at 5 µM; 0.21% of 97,000 active; AID 736; cell-based S1P2 antagonist assay, inhibition at 5 uM; O95136; in the data active means inhibition above about 45%;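 further: CRE beta-lactamase reporter cells expressing human S1P2 stimulated with S1P; 0% = agonist at EC80 alone and 100% = agonist plus reference antagonist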
# GALR2 blocker – blocks the human galanin receptor 2; O43603; GALR2-expressing cells, antagonist mode; inhibition, % at 4 µM; 0.39% of 140,000 active; AID 828;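 further: cells stimulated with galanin 1-16 at roughly its EC80; 0% = agonist challenge control and 100% = basal control without agonist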
# LYP inh 2 – inhibitors of human LYP (PTPN22) phosphatase | inhibition, % at 2 µM | 0.21% of 96,000 active | recombinant LYP catalytic domain, DiFMUP fluorescence | Q9Y2R2 | AID 640;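 active means inhibition at 2 µM at or above a set limit, the screen mean plus 3 SD, cut at about 24% in these data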;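 further: 0% = DMSO with enzyme and 100% = enzyme fully blocked by orthovanadate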
# LYP act – LYP (human) phosphatase activation | recombinant LYP, DiFMUP fluorescence; 0 = plate median, 100 = signal doubled | activation, % at 2 µM | 0.11% of 96,000 active | AID 697;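 active means activation at 2 µM above a set limit, the mean plus 5 SD, cut at about 37% in these data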
# GALR2 ant conf – GALR2 (human) antagonism confirmed. shares compounds with GALR2 blocker. GALR2-expressing cells, antagonist mode, inhibition. inhibition, % at 4 µM. 60% of 480 active. AID 866;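 further: cells stimulated with galanin at about its EC80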
# BLA inhib ctr – beta-lactamase inhibition, GALR2 counterscreen | 36% of 480 active | AID 867 | shares compounds with GALR2 blocker | inhibition, % at 4.2 µM | CHO NFAT-BLA reporter, beta-lactamase FRET, thapsigargin-stimulated;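 active means inhibition above the mean inhibition across tested compounds plus 3 SD, cut at about 27% in these data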;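 further: 0% = 500 nM thapsigargin stimulated wells and 100% = unstimulated BSA only wells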
# Active calls of the source: *; x = no result given. Sampled rows, rich in hits. Any-hit rate of the full collection: about 1.4%. Unless noted, no stated cut-off is given here; in the data, active means inhibition above about 27%; inactive means the rest.
SMILES,S1P2 agonist,GALR2 agonist,S1P2 blocker,GALR2 blocker,LYP inh 2,LYP act,GALR2 ant conf,BLA inhib ctr
Cc1nc2ccc(NC(=O)c3cc(S(=O)(=O)N(C)c4ccccc4)ccc3Cl)cc2s1,x,4,x,37*,x,x,31*,5
CCCOc1ncnc2c1[nH]c1ccccc12,-12,-2,1,29*,2,1,28*,1
Cc1ccc(Nc2nc(-c3c(C)nc4ccccn34)cs2)cc1,-4,-2,23,34*,-5,8,40*,59*
Cc1ccc(OCCN2C(=O)NC3(CCc4ccccc4C3)C2=O)cc1 (configuration not stated),x,1,x,0,x,x,x,x
Cc1cc(/C=N/n2cnnc2)c(C)n1-c1ccc(OCc2ccc(Cl)cc2Cl)cc1,-6,0,74*,29*,5,-5,45*,22
Cc1cccc(NC(=O)Nc2cccc(C#N)c2)n1,x,0,x,18,x,x,x,x
COc1ccc(NC(=O)C(CC(C)C)NC(=O)c2ccccc2C)cn1 (configuration not stated),-3,-2,1,-10,-5,4,x,x
O=C(/C=C/c1cccs1)N1CCN(Cc2ccc3c(c2)OCO3)CC1,x,0,x,-4,x,x,x,x
Nc1ccc2c(C(F)(F)F)cc(=O)oc2c1,3,2,35,39*,-7,4,23,46*
CCOC(=O)C(=CNc1ccc(NC2=NCC(C)S2)cc1)C(=O)OCC (configuration not stated),x,2,x,33*,x,x,45*,37*
NC(=O)CSc1nc2scc(-c3ccco3)c2c(=O)n1-c1ccccc1,-4,-4,-16,-2,-8,5,x,x
O=C(Nc1nc(-c2ccccc2)ns1)c1cccs1,-3,-1,-5,36*,7,-9,5,-5
CO/N=C(/CNC(=O)c1ccc(F)cc1)c1ccc(Cl)cc1,-6,-4,14,-8,0,3,x,x
CC(/C=N/NC(=O)c1cc(-c2cccs2)[nH]n1)=C\c1ccccc1,x,1,x,-6,x,x,x,x
CCOC(=O)COc1ccc(/C=C/[N+](=O)[O-])c(OCC(=O)OCC)c1,-1,-2,-13,27*,-4,6,31*,14
Cc1ccc(Nc2nc(N)c([N+](=O)[O-])c(NCc3ccco3)n2)cc1C,x,0,x,-6,x,x,x,x
Cc1ccc(N=Cc2sc(O)c3ccccc23)cc1,-8,-2,38,28*,0,2,32*,32*
Cc1cc(/C=N/n2cnnc2)c(C)n1-c1ccc(Cl)cc1Cl,9,1,-17,-5,1,-6,x,x
COCc1cc(/C=N\NC(=O)Cc2ccc(OC)cc2)ccc1OC,x,-2,x,6,x,x,x,x
COc1ccccc1-n1cnc2cc(NCc3ccccn3)ccc21,-7,0,3,6,16,-14,x,x
O=C(/C=C/c1cn(CC(O)CN2CCCCC2)c2ccccc12)c1cccs1 (configuration not stated),x,0,x,9,x,x,x,x
COc1cc2nc(/C=C/c3ccc(N(C)C)cc3)sc2cc1SC,x,5.2*,x,52*,x,x,60*,67*
O=C(COc1cccc(Cl)c1)Nc1ccc2c(c1)CCC2,x,-1,x,2,x,x,x,x
O=C(Nc1ccccc1)Nc1cc(Cl)cc(Cl)c1,-4,-2,-17,21,5,-3,x,x
Cc1nn(C)cc1/C=N\NC(=O)c1ccc2c(c1)c(C)c(C)n2Cc1ccccc1,3,-1,-100,-18,-6,5,x,x
SMILES,S1P2 agonist,GALR2 agonist,S1P2 blocker,GALR2 blocker,LYP inh 2,LYP act,GALR2 ant conf,BLA inhib ctr
O=C(Cn1ncc(Cl)c(Cl)c1=O)N1CCN(S(=O)(=O)c2ccc3ccccc3c2)CC1,x,-1,x,29*,x,x,56*,2
O=C(CSc1ccccc1[N+](=O)[O-])NC1CCS(=O)(=O)C1 (configuration not stated),x,-1,x,-7,x,x,x,x
O=C(Nc1ccc([N+](=O)[O-])cn1)C1CC2CCC1C2 (configuration not stated),x,1,x,12,x,x,x,x
COc1cccc(COc2cc3ccccc3nc2C)c1,-4,-2,57*,40*,-5,8,37*,10
CCn1c2ccc(C)cc2c2nnc(NN)nc21,x,1,x,-9,x,x,x,x
O=C(Nc1ccccc1)Nc1cc(OCC(F)(F)F)cc(OCC(F)(F)F)c1,x,-2,x,27*,x,x,19,12
CN(C)c1nc(SCc2ccc(Cl)cc2)nc2c1CCCC2,-9,-1,-16,-2,-10,14,x,x
COc1cc(/C=C\C(=O)NCc2ccc3c(c2)cc(C)n3C)cc(OC)c1OC,x,-2,x,19,x,x,x,x
COc1ccc(-c2ccc3c(N)c(C(=O)c4cccc(OC)c4)sc3n2)cc1,-8,-3,18,29*,7,-9,20,23
Cc1[nH]c2ccccc2c1/C=N/NC(=O)c1cc(-c2cccs2)[nH]n1,x,-1,x,28*,x,x,20,5
COc1ccc(N2C(=O)C3ON(C4SC(=S)N(C)C4(C)C)C(c4ccc(Cl)cc4)C3C2=O)cc1 (configuration not stated),x,-1,x,-13,x,x,x,x
CC(=O)c1c(C)[nH]c(C(=O)COC(=O)c2cc(S(=O)(=O)N(C)c3ccccc3)ccc2Cl)c1C,x,-1,x,28*,x,x,14,2
CC[C@@H]1C=C(C)C[C@H](C)C[C@H](OC)[C@H]2O[C@@](O)(C(=O)C(=O)N3CCCC[C@H]3C(=O)O[C@H](/C(C)=C/[C@@H]3CC[C@@H](O)[C@H](OC)C3)[C@H](C)[C@@H](O)CC1=O)[C@H](C)C[C@@H]2OC,x,-1,x,101*,x,x,103*,104*
O=C1C=CC(=O)C(C2=C3C(=O)N(CCc4ccccc4)CC(=O)N3CCC2)=C1,x,0,x,39*,x,x,60*,81*
Cc1ccccc1-n1c(CSC(=N)N)nc2ccccc2c1=O,-5,-2,-6,31*,-4,0,10,11
CC(=O)C1=C(c2ccc(Br)cc2)C(=O)c2ccccc2C1=O,x,-2,x,35*,x,x,26,16
CCCN(CCC)CC(O)Cn1cc(/C=C/C(=O)c2cccs2)c2ccccc21 (configuration not stated),x,1,x,53*,x,x,32*,44*
C/C(=N\NC(=O)c1ccc([N+](=O)[O-])c(C)c1)c1ccccc1Cl,x,0,x,4,x,x,x,x
CC(C)(C)NC(=O)C1Cc2ccccc2CN1C(=O)Nc1ccccc1Cl (configuration not stated),-4,-4,4,8,4,1,x,x
O=C(/C=C/c1ccc(Cl)cc1)NC(=S)Nc1ccc(NC(=O)c2ccco2)cc1,x,-2,x,46*,x,x,53*,23
O=C(c1cc2ccccc2c(=O)o1)N1CCCCCC1,x,0,x,2,x,x,x,x
O=c1c(Cl)c(NCCCO)cnn1-c1nc2ccccc2[nH]1,-4,-3,30,36*,-5,1,42*,37*
O=S(=O)(c1ccc2oc3ccc(S(=O)(=O)N4CCCCC4)cc3c2c1)N1CCCCC1,-10,0,-16,-8,3,-6,x,x
CCn1c2ccc(C)cc2c2nc3cc(C(=O)O)ccc3nc21,x,-1,x,28*,x,x,34*,4
COc1cccc(N2CCN(c3ncnc4c3[nH]c3ccc(F)cc34)CC2C)c1 (configuration not stated),-4,-2,105*,51*,14,-12,72*,58*
